# Key:
# Assay in all cases: PBM binding z-score (relative to random genomic background probes); higher = stronger binding; sequences stand for … in GC…GCGATTGACAGCGTAGAATGAAGG
# [1] = tested on: FXR:RXRa (NR concentration 270 nM, RXRa partner concentration 90 nM)
# Summary of the method: (§1)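 Custom Agilent 4×180K protein-binding microarrays carried double-stranded probes, each with a 34-nt variable region. These regions held direct-repeat seeds, single-nucleotide variants, half-site ablations and random human genomic background sequences. Ligand-free nuclear receptor dimers were incubated on the arrays for 1 h, antibodies against each partner (one per run) detected binding, and scanned fluorescence was regression-normalized. Binding z-scores take the random background probes as reference.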
# [2] = tested on: LXRa:RXRa (NR concentration 270 nM, RXRa partner concentration 90 nM)
# Summary of the method: as §1
# [3] = tested on: LXRa homodimer (NR concentration 270 nM)
# Summary of the method: as §1
# [4] = tested on: LXRb:RXRa (NR concentration 270 nM, RXRa partner concentration 90 nM)
# Summary of the method: as §1
# [5] = tested on: LXRb homodimer (NR concentration 270 nM)
# Summary of the method: as §1
# [6] = tested on: PPARa:RXRa (NR concentration 270 nM, RXRa partner concentration 90 nM)
# Summary of the method: as §1
# [7] = tested on: PPARg:RXRa (NR concentration 180 nM, RXRa partner concentration 90 nM)
# Summary of the method: as §1
# [8] = tested on: PPARg:RXRa 270nM:90nM, anti-RXR (NR concentration 270 nM, RXRa partner concentration 90 nM)
# Summary of the method: as §1
# [9] = tested on: PPARg:RXRa 30nM:10nM, anti-RXR (NR concentration 30 nM, RXRa partner concentration 10 nM)
# Summary of the method: as §1
# [10] = tested on: PPARg:RXRa 90nM:30nM, anti-RXR (NR concentration 90 nM, RXRa partner concentration 30 nM)
# Summary of the method: as §1
# [11] = tested on: PPARg:RXRa DBDmut IVT, anti-RXR (DBD mutation: RXRa K156A/R161A, NR concentration 270 nM, RXRa partner concentration 90 nM)
# Summary of the method: as §1
# [12] = tested on: PPARg:RXRa IVT, anti-PPARg (NR concentration 270 nM, RXRa partner concentration 90 nM)
# Summary of the method: as §1
# [13] = tested on: PPARg DBDmut:RXRa IVT, anti-PPARg (DBD mutation: PPARg1 K132A/R137A, NR concentration 270 nM, RXRa partner concentration 90 nM)
# Summary of the method: as §1
# [14] = tested on: PPARg DBDmut IVT, anti-PPARg (DBD mutation: PPARg1 K132A/R137A, NR concentration 270 nM)
# Summary of the method: as §1
# [15] = tested on: PPARg homodimer (NR concentration 180 nM)
# Summary of the method: as §1
# [16] = tested on: PXR:RXRa (NR concentration 270 nM, RXRa partner concentration 90 nM)
# Summary of the method: as §1
# [17] = tested on: PXR homodimer (NR concentration 270 nM)
# Summary of the method: as §1
# [18] = tested on: RARa:RXR (NR concentration 270 nM, RXRa partner concentration 90 nM)
# Summary of the method: as §1
# [19] = tested on: RARa homodimer (NR concentration 270 nM)
# Summary of the method: as §1
# [20] = tested on: RARb:RXRa (NR concentration 270 nM, RXRa partner concentration 90 nM)
# Summary of the method: as §1
Sequence,PBM binding z-score [1],PBM binding z-score [2],PBM binding z-score [3],PBM binding z-score [4],PBM binding z-score [5],PBM binding z-score [6],PBM binding z-score [7],PBM binding z-score [8],PBM binding z-score [9],PBM binding z-score [10],PBM binding z-score [11],PBM binding z-score [12],PBM binding z-score [13],PBM binding z-score [14],PBM binding z-score [15],PBM binding z-score [16],PBM binding z-score [17],PBM binding z-score [18],PBM binding z-score [19],PBM binding z-score [20]
CCTAGTTGGTCAGGATGTCACACACCGGATATGA,-0.184,-0.0235,0.256,0.227,0.348,0.0864,0.898,0.76,-0.14,0.424,0.536,1.16,0.182,0.583,1.42,0.0986,0.254,0.0158,1.18,0.798
AGAACGAGGGGAATGAGTTGATAGCACGGGTGGC,-0.0217,-0.0133,-0.00891,-0.228,0.0514,0.192,0.861,-0.0385,-0.193,-0.152,1.5,0.636,0.108,0.301,0.561,-0.115,0.264,0.125,0.109,0.142
AGTCAAAGTTCGTCTAGGTAACGTAAGATATGCT,1.46,1.16,0.363,0.787,-0.0526,1.84,2.79,3.39,1.44,2.71,-0.0534,1.36,0.664,0.773,1.41,1.99,1.83,1.34,0.143,2.54
ACTCGGAGGACAAAGGTCATAGCTACGCCAGTGA,6.1,5.52,4.19,4.73,0.856,6.18,8.47,7.15,6.46,8.09,1.2,4.45,0.463,0.599,3.32,5.22,0.775,5.76,1.36,4.83
GCTTACGGGTCAAAGGTTAGAGCATGAATAGAAT,7.32,5.34,0.175,5.27,-0.0451,6.73,10.6,8.89,8.08,9.45,4.34,5.74,0.587,1.17,3.25,5.59,0.235,7.74,0.552,4.37
GAGACTGGGGCAAAGCAGGTTACCATAAGGTTGG,0.509,0.532,-0.00898,0.677,-0.382,2.04,2.19,1.98,0.147,1.35,5.26,5.09,0.833,0.122,1.16,0.725,0.197,1.26,-0.331,1.14
TCTGCTAGGTCAGTTGGTAAGCTAACGAGCTGCC,0.91,0.626,-1.01,0.157,0.503,0.96,0.118,1.28,1.04,1.18,2.46,2.46,-0.0986,0.0442,-0.393,-0.186,-1.11,0.233,-1.42,3.29
CAAACTTGGTCAAGGTCAAAGTCGGTTTGTGCCA,4.61,4.38,2.94,3.8,0.689,4.46,2.73,3.77,1,2.73,2.24,3.79,0.249,1.03,1.86,4.45,1.54,4.15,0.201,4.12
CGTCCAAGGTCAATGCTAGGTCAGTGAAAGCATT,6.67,5.72,2.67,3.98,0.958,5.11,4.02,4.74,1.16,3.17,3.41,3.83,0.477,0.749,6.35,5.01,1.68,6.41,1.72,5.23
GCTTACGGGTCAAAGGTTATTGCATGAATAGAAT,7.79,5.75,1.09,5.81,0.701,6.84,11.3,9.3,8.78,10.8,4.96,5.79,2.15,2.94,3.22,6.21,0.728,8.16,1,4.49
TCTCGGTGGACACGAAGGTCAGAGCTTTCCAGAG,0.952,0.962,0.157,1.36,-0.833,2.04,0.78,2.38,2.3,2.3,1,0.976,-1.18,-1.31,0.842,1.38,-0.107,1.55,-0.711,2.57
CCTAGAAGGCCAGGGTCACTCAAGCATTTCGCTT,2.51,1.79,-0.266,2.02,-0.312,3.12,0.628,1.35,-0.294,0.786,0.376,0.709,-1.14,-1.39,1.89,2.81,0.284,3.21,1.23,3.06
CCGAGTAGGTTATGGTGCATTCAGGCAACGGTGA,0.234,0.34,0.363,0.361,0.234,1.52,2.04,3.55,1.15,3.04,3.71,2.67,0.333,-0.183,1.25,-0.0319,0.413,0.311,0.498,0.711
CCTAGTTGGTCAAGGTCGCACACGCTATAGGTAC,1.28,0.906,0.275,1.18,-0.0478,1.68,1.15,1.37,0.0592,0.958,1.4,1.87,0.308,0.288,1.55,1.57,1.04,1.69,0.482,2.43
